# According to PubChem BioAssay (NCATS):
# A number with no mark means an inactive call. Results filed as inconclusive are left out. Where a call stands in place of a potency, no number is given. Active and inactive are the calls of the source. Calls come from the whole dose curve; as a rule, active = well fitted curve in the direction sought with a large enough effect; inconclusive = small, poorly fitted or top-dose-only effect, or another doubt; inactive = no such curve, though single readings can be large; an effect the other way counts as inactive or inconclusive.
# Assays:
# [1] = biological target: Cytochrome P450 3A4 (Homo sapiens) (UniProt P08684); assay: qHTS Assay for Inhibitors and Substrates of Cytochrome P450 3A4 (AID 884); note: series mostly up to about 57 µM; nearly all actives have a fitted effect of over 50% in size
# In short: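 20 nM human CYP3A4 with 25 uM Luciferin-PPXE (at KM) in 200 mM KPO4, preincubated 10 min with compound; NADPH regeneration started a 60 min RT reaction. Luciferin detected by luminescence, normalized to 57 uM ketoconazole as full inhibition.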
# [2] = biological target: DNA dC->dU-editing enzyme APOBEC-3G (Homo sapiens) (UniProt Q9HC16); assay: qHTS for inhibitors of Vif-A3G interactions: Validation (AID 588379)
# In short: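 HeLa cells stably expressing Vif and A3G-eYFP, 700 cells/well, incubated overnight at 37 deg C, then exposed to compound overnight at 37 deg C. Inhibition of Vif-mediated degradation read as increased yellow fluorescence (Ex 488/Em 500-530) by laser-scanning cytometry.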
# [3] = biological target: Rap guanine nucleotide exchange factor 3 (Homo sapiens) (UniProt O95398); assay: Confirmatory qHTS for antagonist of cAMP-regulated guanine nucleotide exchange factor 3 (EPAC1) (AID 1645880); note: nearly all actives have a fitted effect of over 55% in size; note: potency is the fitted concentration of half-maximal effect
# In short: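 Nucleotide exchange uses 100 nM EPAC1, 250 nM RAP1B-BODIPY-GDP and 50 uM GDP, with compounds in a concentration-titration series. After 5 min at room temperature, fluorescence (480 nm ex/540 nm em) is read every 5 min for 30 min. Data are normalized to control ATA and DMSO.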
# [4] = biological target: Rap guanine nucleotide exchange factor 3 (Homo sapiens) (UniProt O95398); assay: Confirmatory qHTS for agonist of cAMP-regulated guanine nucleotide exchange factor 3 (EPAC1) (AID 1645881);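 note: EPAC1 catalysed release of BODIPY-GDP from Rap1B seen as fluorescence loss; nearly all actives have a fitted effect of over 75% in size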
# [5] = biological target: Rap guanine nucleotide exchange factor 4 (Homo sapiens) (UniProt Q8WZA2); assay: Confirmatory qHTS for agonist of cAMP-regulated guanine nucleotide exchange factor 4 (EPAC2) (AID 1645884);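 note: nucleotide exchange releases bodipy-GDP from Rap1 and this lowers its fluorescence; nearly all actives have a fitted effect of over 65% in size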
# [6] = biological target: Rap guanine nucleotide exchange factor 4 (Homo sapiens) (UniProt Q8WZA2); assay: Confirmatory qHTS for antagonist of cAMP-regulated guanine nucleotide exchange factor 4 (EPAC2) (AID 1645885); note: nearly all actives have a fitted effect of over 25% in size
# [7] = biological target: Rap guanine nucleotide exchange factor 3 (Homo sapiens) (UniProt O95398); assay: Counterscreen qHTS for antagonist of cAMP-regulated guanine nucleotide exchange factor 3 (EPAC1) (AID 1645888);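 note: fluorescence loss as bound BODIPY-GDP is released from Rap1B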
# In short: (§1)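 Rap1B-BODIPY-GDP 250 nM + GDP 50 uM; cpds 7-pt, final 9.74 nM–152 uM (activator mode) or from 7.32 nM upwards (inhibitor mode); RT; FI 480/540 nm at 5 and 30 min, then ± cAMP, reread.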
# [8] = biological target: Rap guanine nucleotide exchange factor 3 (Homo sapiens) (UniProt O95398); assay: Counterscreen qHTS for agonist of cAMP-regulated guanine nucleotide exchange factor 3 (EPAC1) (AID 1645889); note: nearly all actives have a fitted effect of over 40% in size; note: potency is the fitted concentration of half-maximal effect
# In short: as §1
# Sequence of Rap guanine nucleotide exchange factor 4 (Homo sapiens) (Q8WZA2 whole entry, looked up): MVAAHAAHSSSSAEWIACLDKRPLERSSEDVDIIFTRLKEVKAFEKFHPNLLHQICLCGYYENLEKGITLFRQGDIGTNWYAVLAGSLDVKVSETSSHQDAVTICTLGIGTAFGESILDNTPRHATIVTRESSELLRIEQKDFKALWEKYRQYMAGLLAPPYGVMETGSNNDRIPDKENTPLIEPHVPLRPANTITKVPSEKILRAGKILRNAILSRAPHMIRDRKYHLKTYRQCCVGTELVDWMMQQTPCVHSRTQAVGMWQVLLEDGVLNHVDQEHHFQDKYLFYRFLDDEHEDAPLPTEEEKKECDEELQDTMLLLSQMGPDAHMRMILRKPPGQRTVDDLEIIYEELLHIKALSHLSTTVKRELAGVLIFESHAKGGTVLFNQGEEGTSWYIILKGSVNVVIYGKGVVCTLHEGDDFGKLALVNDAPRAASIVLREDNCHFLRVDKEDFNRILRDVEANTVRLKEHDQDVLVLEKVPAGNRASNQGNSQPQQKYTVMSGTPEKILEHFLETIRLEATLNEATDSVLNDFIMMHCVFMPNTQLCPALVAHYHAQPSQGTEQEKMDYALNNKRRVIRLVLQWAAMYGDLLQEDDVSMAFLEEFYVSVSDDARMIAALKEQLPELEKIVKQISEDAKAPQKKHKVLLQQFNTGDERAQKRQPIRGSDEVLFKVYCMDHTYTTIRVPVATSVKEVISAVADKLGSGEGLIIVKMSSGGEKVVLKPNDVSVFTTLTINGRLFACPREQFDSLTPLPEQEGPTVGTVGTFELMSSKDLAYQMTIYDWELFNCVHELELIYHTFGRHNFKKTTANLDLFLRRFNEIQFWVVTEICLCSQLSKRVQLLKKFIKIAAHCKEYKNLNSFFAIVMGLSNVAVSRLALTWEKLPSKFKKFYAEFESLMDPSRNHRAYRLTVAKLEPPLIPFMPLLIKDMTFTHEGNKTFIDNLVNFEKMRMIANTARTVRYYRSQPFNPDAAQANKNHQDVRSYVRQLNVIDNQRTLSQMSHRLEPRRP
# Sequence of Rap guanine nucleotide exchange factor 3 (Homo sapiens) (O95398 whole entry, looked up): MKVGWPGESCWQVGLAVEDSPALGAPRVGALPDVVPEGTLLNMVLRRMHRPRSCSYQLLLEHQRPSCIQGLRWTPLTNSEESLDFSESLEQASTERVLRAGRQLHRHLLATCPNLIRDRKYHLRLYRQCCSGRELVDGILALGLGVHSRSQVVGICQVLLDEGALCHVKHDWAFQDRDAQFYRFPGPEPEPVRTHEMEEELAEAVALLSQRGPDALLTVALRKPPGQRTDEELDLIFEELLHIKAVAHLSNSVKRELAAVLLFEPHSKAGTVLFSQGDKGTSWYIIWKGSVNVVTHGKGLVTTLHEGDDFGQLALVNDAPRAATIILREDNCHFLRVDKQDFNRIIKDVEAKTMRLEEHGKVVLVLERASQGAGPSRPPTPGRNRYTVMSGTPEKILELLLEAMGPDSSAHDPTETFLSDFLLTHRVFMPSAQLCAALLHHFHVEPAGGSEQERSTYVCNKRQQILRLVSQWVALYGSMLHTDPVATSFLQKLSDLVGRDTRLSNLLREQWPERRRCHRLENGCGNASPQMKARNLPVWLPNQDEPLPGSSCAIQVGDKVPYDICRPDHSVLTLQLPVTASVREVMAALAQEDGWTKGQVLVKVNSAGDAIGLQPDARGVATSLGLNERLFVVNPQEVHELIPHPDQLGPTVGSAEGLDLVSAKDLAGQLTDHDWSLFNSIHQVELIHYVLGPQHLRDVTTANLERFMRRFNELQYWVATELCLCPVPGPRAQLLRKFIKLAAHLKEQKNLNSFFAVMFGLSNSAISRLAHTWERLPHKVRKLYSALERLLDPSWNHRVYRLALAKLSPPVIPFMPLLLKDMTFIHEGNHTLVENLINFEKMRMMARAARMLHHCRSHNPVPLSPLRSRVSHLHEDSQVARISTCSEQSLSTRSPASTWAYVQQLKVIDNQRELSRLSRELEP
# Sequence of Cytochrome P450 3A4 (Homo sapiens) (P08684 whole entry, looked up): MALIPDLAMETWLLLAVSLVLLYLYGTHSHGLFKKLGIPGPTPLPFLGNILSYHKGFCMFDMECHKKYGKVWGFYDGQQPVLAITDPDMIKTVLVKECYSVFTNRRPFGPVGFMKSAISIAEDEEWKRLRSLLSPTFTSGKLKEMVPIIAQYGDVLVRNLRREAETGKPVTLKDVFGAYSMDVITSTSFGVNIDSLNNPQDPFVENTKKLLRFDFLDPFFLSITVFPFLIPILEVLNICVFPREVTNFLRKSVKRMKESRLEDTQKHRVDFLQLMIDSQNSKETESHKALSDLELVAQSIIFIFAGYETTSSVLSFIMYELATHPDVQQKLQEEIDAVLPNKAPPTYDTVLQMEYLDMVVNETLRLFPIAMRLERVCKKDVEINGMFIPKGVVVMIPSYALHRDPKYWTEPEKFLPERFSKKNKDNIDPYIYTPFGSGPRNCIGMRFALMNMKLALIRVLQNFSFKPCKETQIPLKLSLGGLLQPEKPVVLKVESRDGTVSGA
# Sequence of DNA dC->dU-editing enzyme APOBEC-3G (Homo sapiens) (Q9HC16 whole entry, looked up): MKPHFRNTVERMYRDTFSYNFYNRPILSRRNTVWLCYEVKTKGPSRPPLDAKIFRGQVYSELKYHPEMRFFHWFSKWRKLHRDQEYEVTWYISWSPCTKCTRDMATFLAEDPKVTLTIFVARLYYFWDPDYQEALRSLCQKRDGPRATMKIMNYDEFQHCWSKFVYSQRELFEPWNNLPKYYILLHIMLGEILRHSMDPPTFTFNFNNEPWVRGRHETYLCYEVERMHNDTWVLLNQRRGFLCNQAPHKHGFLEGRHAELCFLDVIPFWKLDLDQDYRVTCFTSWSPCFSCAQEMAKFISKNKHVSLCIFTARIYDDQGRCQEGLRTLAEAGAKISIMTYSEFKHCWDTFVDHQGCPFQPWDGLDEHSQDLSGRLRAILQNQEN
smiles,measurement,setting,value
CN1CC[C@@]2(C)c3cc(O)ccc3N(C)[C@@H]12,Potency,[1],inactive
same,outcome,[2],inactive
same,Potency,[3],inactive
same,Potency,[4],inactive
same,Potency,[5],inactive
same,Potency,[6],inactive
same,outcome,[7],inactive
same,Potency,[8],5.62 µM (active)
O=c1[nH]c(=S)n(-c2ccc(Cl)cc2)c(O)c1C=Nc1ccc(N2CCOCC2)cc1,Potency,[3],inactive
same,Potency,[5],inactive
same,Potency,[6],inactive
same,outcome,[7],inactive
same,Potency,[8],inactive
CCCCNC(=O)c1c(N)n(CCCOC)c2nc3ccccc3nc12,Potency,[3],84.9 µM (active)
same,Potency,[4],inactive
same,Potency,[5],inactive
same,outcome,[7],inactive
O=C1CN=C(c2ccccc2)c2cc(Cl)ccc2N1Cc1ccc(Cl)cc1,Potency,[3],inactive
same,Potency,[5],inactive
same,"activity change, negative = inhibition",[6],1.14% [at 12.7 µM]
same,outcome,[7],inactive
COC(=O)N1C(c2ccccc2)C1c1ccccc1 (stereo not given),Potency,[3],inactive
same,Potency,[4],inactive
same,activation,[5],"10.2% [at 17.1 µM, percent relative to cAMP agonist control]"
same,"activity change, negative = inhibition",[7],4.2% [at 30.8 µM]
